Results from PubChem BioAssay (EPA / NIEHS).
Several values for one entry are separate records, joined by “and”; a condition that tells them apart may be missing. Equal values may be shown once. More than one record can exist for a structure, and the calls need not agree. Activity calls are given as the source filed them. How the source made its calls: active means hit-call score of the fitted dose curve at least 0.9, where 1 is the maximum; inactive means score below 0.9.

Key:
[1] = APR_HepG2_P-H2AX_72hr: Apredica 72-hour HepG2 Assay for H2AX Phosphorylation (AID 2282916); conditions: imaging, actives raise or lower the signal;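 further: phospho-histone H2A.x immunostain intensity per cell marking DNA damage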
Outline: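 HepG2; cpd 0.39–200 uM ×10 conc, duplicates; 0.5% DMSO; 72 hr. Fix 3.7% formaldehyde 30 min RT, 0.5% Triton X-100 10 min. Anti-phospho-H2A.x 1:200 + Hoechst 2 ug/mL, 60 min RT; ArrayScan imaging.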

[2] = APR_HepG2_MitoMembPot_72hr: Apredica 72-hour HepG2 Assay for Mitochondrial Membrane Potential (AID 2282917); conditions: imaging, actives raise or lower the signal
Outline: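 Membrane potential read by MitoTracker Red CMXRos (250 nM, 30 min, pre-fixation) fluorescence imaging of HepG2 after 72 hr exposure. Ten concentrations, 0.39–200 uM, duplicate wells, 0.5% DMSO; fitted in both directions against DMSO baseline.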

[3] = APR_HepG2_MitoticArrest_72hr: Apredica 72-hour HepG2 Assay for Mitotic Arrest (AID 2282918); conditions: high-content imaging, actives raise or lower the signal
Outline: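 HepG2, 72 hr exposure, 0.39–200 uM in duplicate, 0.5% v/v DMSO final. Formaldehyde-fixed, Triton-permeabilized, anti-phospho-histone H3/FITC plus Hoechst. ArrayScan imaging at 20x; curves fit bidirectionally against DMSO baseline.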

[4] = APR_HepG2_MicrotubuleCSK_72hr: Apredica 72-hour HepG2 Assay for Microtubule CSK Stabilty (AID 2282919); conditions: HepG2 microtubule cytoskeleton, high-content imaging, actives raise or lower the signal
Outline: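 Read-out is tubulin fluorescence intensity from high-content imaging of HepG2 cells, with nuclei identified by Hoechst 33342. Treatment lasts 72 h at 0.39–200 uM, and curves are fitted bidirectionally against the DMSO negative control.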

[5] = APR_HepG2_StressKinase_72hr: Apredica 72-hour HepG2 Assay for Stress Kinase (AID 2282921); conditions: HepG2 stress kinase (phospho-c-Jun) imaging, actives raise or lower the signal
Outline: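 Dose 0.39–200 uM (10 pts, duplicate), 0.5% DMSO; 72 h; fix 3.7% formaldehyde 30 min RT; Triton permeabilize; anti-phospho-c-Jun/Cy3 + Hoechst 60 min RT; image 20x; fit gain/loss vs DMSO.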

[6] = APR_HepG2_StressKinase_24hr: Apredica 24-hour HepG2 Assay for Stress Kinase (AID 2282922); conditions: HepG2 stress kinase (phospho-c-Jun) imaging, actives raise or lower the signal
Outline: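 HepG2, 24 hr dosing, 0.39–200 uM in duplicate, 0.5% DMSO; formaldehyde fix (3.7%), 0.5% Triton X-100; anti-phospho-c-Jun + Cy3 secondary, Hoechst counterstain; ArrayScan imaging; bidirectional curve fit vs DMSO baseline.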

[7] = APR_HepG2_p53Act_72hr: Apredica 72-hour HepG2 Assay for p53 Activation (AID 2282923); conditions: high-content imaging, actives raise or lower the signal;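 further: average cellular p53 protein immunofluorescence intensity in HepG2 cells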
Outline: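 10-pt conc. 0.39–200 uM, duplicate, 0.5% DMSO; 72 hr exposure; 3.7% formaldehyde fix, 0.5% Triton perm; sheep anti-p53/Cy5 + Hoechst; ArrayScan 20x, 6 images/well; gain/loss fit vs DMSO.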

[8] = APR_HepG2_MitoMass_72hr: Apredica 72-hour HepG2 Assay for Mitochondrial Mass (AID 2282924); conditions: high-content imaging, actives raise or lower the signal;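 further: MitoTracker Red CMXRos stain intensity per cell imaged as mitochondrial mass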
Outline: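 HepG2, 72 hr cmpd, 10 conc 0.39–200 uM in dup, DMSO 0.5% v/v. MitoTracker Red CMXRos 250 nM 30 min pre-fix; formaldehyde 3.7% fix 30 min RT. HCS imaging, gain/loss fit vs DMSO.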

[9] = APR_HepG2_NuclearSize_72hr: Apredica 72-hour HepG2 Assay for Nuclear Size (AID 2282925); conditions: high-content imaging, actives raise or lower the signal
Outline: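 HepG2; cpd 0.39–200 uM, 10 conc, duplicate; 72 h; DMSO 0.5% v/v; fix 3.7% formaldehyde 30 min RT; Triton permeabilization; Hoechst 2 ug/mL; HCS imaging 20x; nuclear diameter; gain/loss fit vs DMSO.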

[10] = ATG_CRE_CIS: Attagene CIS-FACTORIAL HepG2 Assay for human cAMP Responsive Element (CRE) binding protein 3 (AID 2282926); conditions: HepG2 CRE cis-reporter, Attagene multiplexed mRNA; actives raise or lower the signal
Outline: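 Endogenous CRE-binding activity in HepG2 is reported through a cis-regulated transfected reporter. Following a day of exposure, mRNA levels are determined by reverse transcription PCR and fluorescent fragment analysis; fits run in both directions versus DMSO.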

[11] = molecular target: CCAAT/enhancer-binding protein beta (Homo sapiens) (UniProt P17676); experiment: ATG_C_EBP_CIS: Attagene CIS-FACTORIAL HepG2 Assay for human CCAAT/Enhancer Binding Protein (C/EBP) beta (AID 2282927); conditions: HepG2 Attagene cis-factorial transcription factor reporter; actives raise or lower the signal
Outline: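 Endogenous C/EBPb-driven reporter transcripts measured in transfected human HepG2 cells at 24 h via RT-PCR and capillary electrophoresis of labelled fragments. Activity fitted in both directions relative to DMSO baseline.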

[12] = ATG_CMV_CIS: Attagene CIS-FACTORIAL HepG2 Assay for human CMV (Internal Marker) (AID 2282928); conditions: HepG2 CMV promoter reporter, transcription factor profiling; actives raise or lower the signal;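 further: endpoint acts as a background internal control marker rather than a target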
Outline: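 After transient transfection of HepG2 with reporter transcription units driven by cis-regulatory promoters, cells receive test chemical for 24 h. Labeled reporter amplicons, digested with HpaI, are sized and quantified by capillary electrophoresis against DMSO.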

[13] = ATG_DR4_LXR_CIS: Attagene CIS-FACTORIAL HepG2 Assay for human Liver X Receptor (LXR), DR4 submotif (AID 2282929); conditions: HepG2 Attagene DR4 cis-reporter, mRNA transcription; actives raise or lower the signal
Outline: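 Transiently transfected HepG2 liver cells; cis-regulated reporters; 24 h dosing. RT-PCR plus CE read-out of reporter mRNA. DMSO baseline, bidirectional curve fitting.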

[14] = ATG_AP_1_CIS: Attagene CIS-FACTORIAL HepG2 Assay for human Activator Protein 1 (AP-1) (AID 2282931); conditions: HepG2 Attagene cis-factorial AP-1 reporter mRNA; actives raise or lower the signal
Outline: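 We transfected HepG2 cells transiently with a set of cis-regulated reporter transcription units, dosed them for 24 h, and quantified reporter mRNA via RT-PCR and capillary electrophoresis, scoring gain or loss of signal relative to DMSO.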

[15] = ATG_AP_2_CIS: Attagene CIS-FACTORIAL HepG2 Assay for human Activator Protein 2 (AP-2) (AID 2282932); conditions: HepG2 AP-2 cis-reporter, Attagene transcription factor profiling; actives raise or lower the signal
Outline: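 HepG2, transient MRTU transfection, cis-regulated reporters; 24 h compound exposure; RNA isolated, RT-PCR, 6-FAM labelling, HpaI digest, CE fluorescence. DMSO = negative control/baseline, bidirectional fit.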

[16] = ATG_BRE_CIS: Attagene CIS-FACTORIAL HepG2 Assay for human Bone Morphogenetic Protein (BMP) Response Element (BRE) (AID 2282933); conditions: HepG2 BMP response element reporter, Attagene transcription factor profiling; actives raise or lower the signal
Outline: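 Endogenous transcription factor activity at a BMP response element was monitored in transfected HepG2 cells 24 h after dosing. Fluorescent RT-PCR products were resolved by capillary electrophoresis, and activity was fitted in both directions versus DMSO.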

[17] = APR_HepG2_P-H2AX_24hr: Apredica 24-hour HepG2 Assay for H2AX Phosphorylation (AID 2282920); conditions: high-content imaging, actives raise or lower the signal
Outline: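 HCS fluorescence imaging of phospho-H2A.x immunostain (with Hoechst 33342 nuclear counterstain) in HepG2 after 24 hr compound exposure; 10 concentrations, 0.39–200 uM, duplicate wells, 0.5% v/v DMSO. Gain or loss of signal fitted relative to DMSO baseline.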

[18] = molecular target: Retinoic acid receptor alpha (Homo sapiens) (UniProt P10276); experiment: ATG_DR5_RAR_CIS: Attagene CIS-FACTORIAL HepG2 Assay for human Retinoic Acid Receptor Alpha (RARE), DR5 submotif (AID 2282934); conditions: HepG2 Attagene cis-factorial RARE DR5 reporter, mRNA; actives raise or lower the signal
Outline: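 Reporter transcripts from a DR5-regulated unit, measured via RT-PCR plus capillary electrophoresis, reflect endogenous RAR activity in transiently transfected human HepG2 liver cells. Exposure lasted 24 h; gain or loss of signal scored against DMSO.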

[19] = molecular target: Aryl hydrocarbon receptor (Homo sapiens) (UniProt P35869); experiment: ATG_Ahr_CIS: Attagene CIS-FACTORIAL HepG2 Assay for human Aryl Hydrocarbon Receptor (Ahr) (AID 2282930); conditions: HepG2 AhR cis-factorial reporter transcription; actives raise or lower the signal
Outline: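 Reporter mRNA levels, quantified by RT-PCR and fluorescent capillary electrophoresis, reflect endogenous AhR transcriptional activity in HepG2 cells carrying transfected cis-promoter reporter constructs. Readout at 24 h post-dose; gain or loss fitted against DMSO baseline.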

[20] = molecular target: Transcription factor E2F1 (Homo sapiens) (UniProt Q01094); experiment: ATG_E2F_CIS: Attagene CIS-FACTORIAL HepG2 Assay for human E2F Transcription Factor 1 (AID 2282935); conditions: HepG2 Attagene cis-reporter, E2F reporter RNA transcripts; actives raise or lower the signal
Outline: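 Cis-element reporter mRNA induction in transiently transfected HepG2, 24 h exposure. Activity fitted in both directions relative to DMSO negative control.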

Measured: AC50

CCAAT/enhancer-binding protein beta (Homo sapiens), sequence (P17676 whole entry, looked up, the tested form may be a part): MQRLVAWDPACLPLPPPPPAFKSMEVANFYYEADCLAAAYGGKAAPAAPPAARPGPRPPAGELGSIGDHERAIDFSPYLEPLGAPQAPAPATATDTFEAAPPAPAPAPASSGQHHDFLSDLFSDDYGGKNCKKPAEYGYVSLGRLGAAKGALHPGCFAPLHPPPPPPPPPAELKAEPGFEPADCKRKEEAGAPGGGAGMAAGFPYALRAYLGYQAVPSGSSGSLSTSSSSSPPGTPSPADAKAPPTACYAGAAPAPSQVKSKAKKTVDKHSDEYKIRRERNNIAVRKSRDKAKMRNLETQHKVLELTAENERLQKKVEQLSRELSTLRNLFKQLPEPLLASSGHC
Transcription factor E2F1 (Homo sapiens), sequence (Q01094 whole entry, looked up): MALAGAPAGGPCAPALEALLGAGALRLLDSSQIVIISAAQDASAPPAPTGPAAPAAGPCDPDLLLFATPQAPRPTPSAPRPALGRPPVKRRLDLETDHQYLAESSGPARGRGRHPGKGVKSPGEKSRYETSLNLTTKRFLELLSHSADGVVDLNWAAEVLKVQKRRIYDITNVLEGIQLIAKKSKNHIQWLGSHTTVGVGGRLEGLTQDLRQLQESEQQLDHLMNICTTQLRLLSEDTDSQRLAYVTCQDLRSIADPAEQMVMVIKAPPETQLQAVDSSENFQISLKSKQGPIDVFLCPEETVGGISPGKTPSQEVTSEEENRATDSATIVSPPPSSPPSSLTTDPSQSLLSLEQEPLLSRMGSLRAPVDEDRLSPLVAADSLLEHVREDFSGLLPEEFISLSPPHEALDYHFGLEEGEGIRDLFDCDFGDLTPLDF
Aryl hydrocarbon receptor (Homo sapiens), sequence (P35869 whole entry, looked up): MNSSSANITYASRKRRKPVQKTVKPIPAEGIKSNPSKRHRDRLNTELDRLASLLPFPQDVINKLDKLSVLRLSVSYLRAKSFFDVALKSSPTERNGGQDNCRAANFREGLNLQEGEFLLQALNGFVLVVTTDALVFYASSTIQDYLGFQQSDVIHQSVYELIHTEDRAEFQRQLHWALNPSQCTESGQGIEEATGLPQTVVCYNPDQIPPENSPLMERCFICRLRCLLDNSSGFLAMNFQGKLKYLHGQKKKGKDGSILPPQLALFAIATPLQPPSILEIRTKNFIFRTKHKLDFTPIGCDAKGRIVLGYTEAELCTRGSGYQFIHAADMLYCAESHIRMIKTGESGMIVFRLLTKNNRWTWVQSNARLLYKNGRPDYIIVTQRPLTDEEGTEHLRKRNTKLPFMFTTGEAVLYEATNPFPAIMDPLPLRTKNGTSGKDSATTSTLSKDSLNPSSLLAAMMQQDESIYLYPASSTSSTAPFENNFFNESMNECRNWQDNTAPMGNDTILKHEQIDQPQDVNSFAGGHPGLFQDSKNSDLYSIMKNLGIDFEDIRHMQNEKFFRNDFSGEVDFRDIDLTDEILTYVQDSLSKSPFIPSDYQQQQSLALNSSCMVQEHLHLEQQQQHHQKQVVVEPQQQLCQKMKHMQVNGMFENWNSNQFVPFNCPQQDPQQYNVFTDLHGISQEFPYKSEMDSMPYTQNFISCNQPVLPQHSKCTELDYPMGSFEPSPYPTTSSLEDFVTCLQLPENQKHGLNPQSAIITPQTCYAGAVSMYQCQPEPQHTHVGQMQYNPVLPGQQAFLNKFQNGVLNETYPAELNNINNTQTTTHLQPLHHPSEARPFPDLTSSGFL
Retinoic acid receptor alpha (Homo sapiens), sequence (P10276 whole entry, looked up): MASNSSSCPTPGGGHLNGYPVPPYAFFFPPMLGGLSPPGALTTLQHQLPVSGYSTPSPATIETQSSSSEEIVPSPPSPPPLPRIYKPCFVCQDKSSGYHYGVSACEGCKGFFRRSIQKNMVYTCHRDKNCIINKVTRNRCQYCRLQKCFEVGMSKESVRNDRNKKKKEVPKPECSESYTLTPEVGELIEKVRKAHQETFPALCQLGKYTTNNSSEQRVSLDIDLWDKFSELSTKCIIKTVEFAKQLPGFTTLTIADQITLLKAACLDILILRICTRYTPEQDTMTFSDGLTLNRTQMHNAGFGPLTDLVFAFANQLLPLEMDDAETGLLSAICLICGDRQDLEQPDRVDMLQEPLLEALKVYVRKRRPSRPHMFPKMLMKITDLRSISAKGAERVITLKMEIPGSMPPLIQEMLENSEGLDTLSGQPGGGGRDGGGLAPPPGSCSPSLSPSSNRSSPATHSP

CC1(C)C(=O)NC(=O)N1CO
active: [8] 100 µM
not listed: [17] | [18] | [19] | [20]
inactive: all other assays above

CC(C)COC(=O)CCCCC(=O)OCC(C)C
not listed: [6] | [7] | [9] | [14] | [19] | [20]
inactive: all other assays above

CC1=C(C)S(=O)(=O)CCS1(=O)=O
active: [1] 82.3 µM | [3] 33.1 µM | [7] 73.8 µM | [8] 35.9 µM | [11] 129 µM | [12] 143 µM | [14] 166 µM
not listed: [9] | [17] | [18]
inactive: all other assays above

CCCCC(CC)CO (stereo not drawn)
not listed: [17] | [18] | [20]
inactive: all other assays above

NC=O
not listed: [6] | [7]
inactive: all other assays above

C=CCCCCCCCCCCCC
active: [1] 98.6 µM | [5] 98.5 µM | [7] 93.4 µM | [12] 100 µM | [13] 177 µM
not listed: [14] | [17] | [18] | [19]
inactive: all other assays above

Cc1ccc(-c2cc(C(F)(F)F)nn2-c2ccc(S(N)(=O)=O)cc2)cc1
active: [1] 100 µM | [17] 106 µM | [5] 111 µM | [13] 14.4 µM
not listed: [6] | [7] | [9] | [14] | [19]
inactive: all other assays above

CC(C)(C)c1ccccc1
not listed: [6] | [9] | [14] | [19]
inactive: all other assays above

O=C1O[C@H]([C@H](O)CO)C(O)=C1O
not listed: [17] | [18] | [19]
inactive: all other assays above

COC(=O)[C@H]1[C@H]2C[C@@H]3c4[nH]c5cc(OC)ccc5c4CCN3C[C@H]2C[C@@H](OC(=O)c2cc(OC)c(OC)c(OC)c2)[C@@H]1OC
active: [1] 23.9 µM | [2] 48 µM | [3] 16.3 µM | [4] 39.4 µM | [6] 55.1 µM | [7] 24.6 µM | [8] 28.8 µM | [10] 21.9 µM | [13] 22.8 µM
inactive: [5] | [9] | [11] | [12] | [15] | [16]

CCCCOC(=O)CCCCC(=O)OCCCC
active: [12] 154 µM
not listed: [6] | [7] | [9] | [14]
inactive: all other assays above

CC(=O)O[C@]1(C(C)=O)CC[C@H]2[C@@H]3C=C(Cl)C4=CC(=O)[C@@H]5C[C@@H]5[C@]4(C)[C@H]3CC[C@@]21C
active: [12] 100 µM and 73.3 µM and 33.4 µM | [13] 51.7 µM [middle of 4 runs] | [15] 173 µM and 60.4 µM | [16] 30.1 µM and 43.7 µM and 33.4 µM
inactive: [1] | [2] | [3] | [4] | [17] | [5] | [8] | [9] | [10] | [11] | [12] | [13] | [15] | [16]

Oc1ccc(O)cc1
active: [7] 91.9 µM | [8] 46.3 µM | [15] 28.8 µM | [16] 200 µM
not listed: [6] | [9] | [14] | [19]
inactive: all other assays above

CCc1nc(N)nc(N)c1-c1ccc(Cl)cc1
active: [1] 67.6 µM | [3] 110 µM | [7] 3.77 µM | [10] 100 µM | [11] 15 µM | [12] 2.18 µM | [14] 2.53 µM
not listed: [9] | [17] | [18] | [20]
inactive: all other assays above

N[C@@H](Cc1c[nH]c2ccccc12)C(=O)O
active: [19] 24 µM
not listed: [6] | [7] | [9] | [20]
inactive: all other assays above
